Measurements published in PubChem BioAssay (NCATS).

Assay: qHTS drug screen for cell cycle checkpoint inhibitors in PARPi-resistant BRCA-mutant ovarian cancer cell lines. (AID 1963452)
Conditions: PEO1/OlaR viability, CellTiter-Glo luminescence, 96 h; measured here: PEO1 parental Z-AUC; stronger effect = lower value
Procedure, shortened: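 PEO1, PEO4 and PEO1/OlaR ovarian cancer cells, 600 per well, exposed 96 h at 37C to a dilution series. Viability read by CellTiter-Glo luminescence, normalized to DMSO and empty wells; activity summarized as Z-AUC.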

SMILES | Z-AUC
C=CC(=O)N1CCc2ccc(-n3c(=O)ccc4cnc5ccc(-c6cnn(C)c6)cc5c43)cc21 | -0.285
Cc1ncc(-c2ccnc(Nc3ccc(S(C)(=O)=O)cc3)n2)n1C(C)C | -0.968
NC(=NCCCCCCN=C(N)N=C(N)Nc1ccc(Cl)cc1)N=C(N)Nc1ccc(Cl)cc1 | 0.0732
CCNC(=O)c1cc2c(-c3cc(OCCN4CCCC4)c(Cl)cc3Cl)nc(N)nc2s1 | -0.714
CC(C(C)N1CC(=O)NC(=O)C1)N1CC(=O)NC(=O)C1 (stereo not drawn) | 0.374
Cc1ccc(-n2[nH]c(C)c(N=Nc3cccc(-c4cccc(C(=O)O)c4)c3O)c2=O)cc1C | -0.314
NC(=O)Nc1cc(-c2ccc(CN3CCOCC3)cc2)sc1C(N)=O | 0.476
NC(=O)c1cccc(-c2cccc(OC(=O)NC3CCCCC3)c2)c1 | 0.554
c1ccc(CNc2nc(NCc3ccccc3)c3ccccc3n2)cc1 | -0.502
CN(CC(=O)N(Cc1ccc(C2CCCCC2)cc1)c1ccc(C(=O)O)c(O)c1)S(=O)(=O)c1c(F)c(F)c(F)c(F)c1F | 0.115
C#CCC(Cc1cnc2nc(N)nc(N)c2n1)c1ccc(C(=O)N[C@@H](CCC(=O)O)C(=O)O)cc1 (stereo partly drawn) | -2.32
C[C@H](NC(=O)Cc1cc(F)cc(F)c1)C(=O)N[C@H](C(=O)OC(C)(C)C)c1ccccc1 | -0.43
Cc1cc(C(=O)NOCCO)c(Nc2ccc(I)cc2F)n(C)c1=O | -1.14
CCc1ccc(C(=O)Nc2cc(CN3CCN(C)CC3)cc(C(F)(F)F)c2)cc1C#Cc1cnc2ccnn2c1 | -1.24
COc1ccc(C=Cc2cc(OC)c(OC)c(OC)c2)cc1NC(=O)[C@H](N)CO | -1.39
N#Cc1cc(NC(=O)Nc2nnc(-c3ccncc3)s2)ccc1-c1cn[nH]c1 | 0.0346
O=S(=O)(O)CCSSCCS(=O)(=O)O | 0.123

SMILES | Z-AUC
O=C(O)CCCCCC(=O)NN=C1CCCC1 | 1.02
CC(N[C@H]1CCCC[C@H]1NC(=O)c1ccc(Cl)cc1)c1cccc2ccccc12 (stereo partly drawn) | 0.0458
C=C(C)[C@@H]1CC[C@]2(C(=O)O)CC[C@]3(C)[C@H](CC[C@@H]4[C@@]5(C)CC[C@H](O)C(C)(C)[C@@H]5CC[C@]43C)[C@@H]12 | 0.622
O=C1CSC(=O)N1C(CCc1ccncc1)COc1ccc(-c2cccc([N+](=O)[O-])c2)cc1 (stereo not drawn) | -0.739
Oc1ccc(-c2ccc(-c3cc(Nc4cccc(CNC5CC5)c4)n[nH]3)cc2)c(O)c1 | 0.119
COC[C@H](NC(=O)c1cnc(C)s1)C(=O)N[C@@H](COC)C(=O)N[C@@H](Cc1ccccc1)C(=O)[C@@]1(C)CO1 | -2.62
CC(Oc1ccc(O)cc1)(P(=O)(O)O)P(=O)(O)O | 0.34
N#Cc1c(NC(=O)c2cccc3ccccc23)sc2c1CCCC2 | -0.695
Nc1nc(N)c2nc(-c3cccc(O)c3)c(-c3cccc(O)c3)nc2n1 | 1.16
Cc1ccccc1C(=O)Nc1ccc(C(=O)N2CCCC(O)c3cc(Cl)ccc32)c(C)c1 (stereo not drawn) | -0.255
C=Cc1c(C)c2cc3nc(cc4[nH]c(cc5nc(cc1[nH]2)C(C)=C5CCC(=O)O)c(CCC(=O)OC)c4C)[C@@]1(C)C3=CC=C(C(=O)OC)[C@H]1C(=O)OC | 1.25
CN(C)c1ccc2cc(C(=O)N[C@@H](CCCN=C(N)CCl)C(=O)NCc3ccccc3)ccc2c1 | 0.744
c1cc(N[C@@H]2CCNC2)nc(-c2cnc3ccc(-c4cn[nH]c4)cn23)c1 | -0.698
COc1cc2c(cc1OC)[C@@H]1C(=O)c3ccc4c(c3O[C@@H]1CO2)C=CC(C)(C)O4 | -1.79
Cn1cnc2c(F)c(Nc3ccc(Br)cc3F)c(C(=O)NOCCO)cc21 | -0.742
CCc1nc(-c2cccc(C)c2)c(-c2ccnc(NC(=O)c3ccccc3)c2)s1 | 0.57
COc1cc(CCc2cc(NC(=O)c3ccc(N4C[C@@H](C)N[C@@H](C)C4)cc3)n[nH]2)cc(OC)c1 | -0.945

Same assay, conditions: PEO1/OlaR viability, CellTiter-Glo luminescence, 96 h; measured here: PEO4 Z-AUC; stronger effect = lower value

SMILES | Z-AUC
C=CC(=O)N1CCc2ccc(-n3c(=O)ccc4cnc5ccc(-c6cnn(C)c6)cc5c43)cc21 | -0.334
Cc1ncc(-c2ccnc(Nc3ccc(S(C)(=O)=O)cc3)n2)n1C(C)C | -1.44
NC(=NCCCCCCN=C(N)N=C(N)Nc1ccc(Cl)cc1)N=C(N)Nc1ccc(Cl)cc1 | -0.00855
CCNC(=O)c1cc2c(-c3cc(OCCN4CCCC4)c(Cl)cc3Cl)nc(N)nc2s1 | -0.886
CC(C(C)N1CC(=O)NC(=O)C1)N1CC(=O)NC(=O)C1 (stereo not drawn) | 0.397
Cc1ccc(-n2[nH]c(C)c(N=Nc3cccc(-c4cccc(C(=O)O)c4)c3O)c2=O)cc1C | 0.208
NC(=O)Nc1cc(-c2ccc(CN3CCOCC3)cc2)sc1C(N)=O | 0.41
NC(=O)c1cccc(-c2cccc(OC(=O)NC3CCCCC3)c2)c1 | -0.318
c1ccc(CNc2nc(NCc3ccccc3)c3ccccc3n2)cc1 | -0.739
CN(CC(=O)N(Cc1ccc(C2CCCCC2)cc1)c1ccc(C(=O)O)c(O)c1)S(=O)(=O)c1c(F)c(F)c(F)c(F)c1F | 0.274
C#CCC(Cc1cnc2nc(N)nc(N)c2n1)c1ccc(C(=O)N[C@@H](CCC(=O)O)C(=O)O)cc1 (stereo partly drawn) | -1.96
C[C@H](NC(=O)Cc1cc(F)cc(F)c1)C(=O)N[C@H](C(=O)OC(C)(C)C)c1ccccc1 | -0.265
Cc1cc(C(=O)NOCCO)c(Nc2ccc(I)cc2F)n(C)c1=O | -0.82
CCc1ccc(C(=O)Nc2cc(CN3CCN(C)CC3)cc(C(F)(F)F)c2)cc1C#Cc1cnc2ccnn2c1 | -0.914
COc1ccc(C=Cc2cc(OC)c(OC)c(OC)c2)cc1NC(=O)[C@H](N)CO | -1.42
N#Cc1cc(NC(=O)Nc2nnc(-c3ccncc3)s2)ccc1-c1cn[nH]c1 | 0.15
O=S(=O)(O)CCSSCCS(=O)(=O)O | 0.876

SMILES | Z-AUC
O=C(O)CCCCCC(=O)NN=C1CCCC1 | 1.15
CC(N[C@H]1CCCC[C@H]1NC(=O)c1ccc(Cl)cc1)c1cccc2ccccc12 (stereo partly drawn) | 0.472
C=C(C)[C@@H]1CC[C@]2(C(=O)O)CC[C@]3(C)[C@H](CC[C@@H]4[C@@]5(C)CC[C@H](O)C(C)(C)[C@@H]5CC[C@]43C)[C@@H]12 | 0.86
O=C1CSC(=O)N1C(CCc1ccncc1)COc1ccc(-c2cccc([N+](=O)[O-])c2)cc1 (stereo not drawn) | 0.104
Oc1ccc(-c2ccc(-c3cc(Nc4cccc(CNC5CC5)c4)n[nH]3)cc2)c(O)c1 | 0.0871
COC[C@H](NC(=O)c1cnc(C)s1)C(=O)N[C@@H](COC)C(=O)N[C@@H](Cc1ccccc1)C(=O)[C@@]1(C)CO1 | -3.23
CC(Oc1ccc(O)cc1)(P(=O)(O)O)P(=O)(O)O | 0.383
N#Cc1c(NC(=O)c2cccc3ccccc23)sc2c1CCCC2 | -0.753
Nc1nc(N)c2nc(-c3cccc(O)c3)c(-c3cccc(O)c3)nc2n1 | 0.781
Cc1ccccc1C(=O)Nc1ccc(C(=O)N2CCCC(O)c3cc(Cl)ccc32)c(C)c1 (stereo not drawn) | 0.00137
C=Cc1c(C)c2cc3nc(cc4[nH]c(cc5nc(cc1[nH]2)C(C)=C5CCC(=O)O)c(CCC(=O)OC)c4C)[C@@]1(C)C3=CC=C(C(=O)OC)[C@H]1C(=O)OC | 1.36
CN(C)c1ccc2cc(C(=O)N[C@@H](CCCN=C(N)CCl)C(=O)NCc3ccccc3)ccc2c1 | 1.03
c1cc(N[C@@H]2CCNC2)nc(-c2cnc3ccc(-c4cn[nH]c4)cn23)c1 | -0.866
COc1cc2c(cc1OC)[C@@H]1C(=O)c3ccc4c(c3O[C@@H]1CO2)C=CC(C)(C)O4 | -1.41
Cn1cnc2c(F)c(Nc3ccc(Br)cc3F)c(C(=O)NOCCO)cc21 | -0.428
CCc1nc(-c2cccc(C)c2)c(-c2ccnc(NC(=O)c3ccccc3)c2)s1 | 0.812
COc1cc(CCc2cc(NC(=O)c3ccc(N4C[C@@H](C)N[C@@H](C)C4)cc3)n[nH]2)cc(OC)c1 | -0.842
